Screening data (PubChem)
DT40 TDP1 CPT – qHTS for Inhibitors of human tyrosyl-DNA phosphodiesterase 1 (TDP1): qHTS in cells in presence of CPT; 12% of 420,000 active; Potency, µM (highest dose often 46.2 µM), without a hit: at the highest dose activity change, negative = growth inhibition, usual class: inhibitors; chicken DT40 Tdp1-/-;hTDP1 cells + 20 nM CPT, ATP luminescence, 48 h; also: potency is read from the fitted curve at half-maximal effect; nearly all actives have a fitted effect of over 55% in size
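Chicken DT40 Tdp1-/- cells complemented with human TDP1, 400 cells/well, exposed to compounds plus 20 nM camptothecin for at least 48 h at 37 C; viability read as ATP content by CellTiter-Glo luminescence.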
RORg inh – qHTS for inhibitors of ROR gamma transcriptional activity. Nuclear receptor ROR-gamma (Mus musculus), P51450. Drosophila S2 Gal4-RORgamma UAS-luciferase reporter, 20 h. 5.4% of 310,000 active. AID 2551, 2010. Potency, µM (titrated, usually from 53.6 µM), without a hit: at the highest dose activity change, negative = inhibition, hits mostly inhibitors; also: potency is read from the fitted curve at half-maximal effect; nearly all actives have a fitted effect of over 60% in size
Target sequence (P51450 whole entry, looked up, the tested form may be a part): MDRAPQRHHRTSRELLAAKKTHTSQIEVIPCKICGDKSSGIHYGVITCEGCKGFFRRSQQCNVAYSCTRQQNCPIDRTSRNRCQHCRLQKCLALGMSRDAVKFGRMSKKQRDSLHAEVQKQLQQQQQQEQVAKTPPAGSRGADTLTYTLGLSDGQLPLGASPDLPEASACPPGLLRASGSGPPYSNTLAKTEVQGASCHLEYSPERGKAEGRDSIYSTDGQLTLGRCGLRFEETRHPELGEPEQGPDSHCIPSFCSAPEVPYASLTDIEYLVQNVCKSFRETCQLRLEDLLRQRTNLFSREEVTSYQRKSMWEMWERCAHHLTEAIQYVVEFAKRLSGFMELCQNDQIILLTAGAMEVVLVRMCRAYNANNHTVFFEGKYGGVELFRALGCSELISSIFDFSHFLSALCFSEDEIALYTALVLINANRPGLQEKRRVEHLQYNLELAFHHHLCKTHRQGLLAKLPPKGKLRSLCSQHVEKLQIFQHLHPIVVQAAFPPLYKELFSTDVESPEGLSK
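Using a luciferase readout, inhibitors were identified by reduced reporter activity in Drosophila cells coexpressing a copper-inducible Gal4–ROR gamma fusion and UAS-driven Photinus luciferase, incubated 20 hr after 700 uM copper sulfate.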
Gal4-VP16 FLuc – VP16 counterscreen qHTS for inhibitors of ROR gamma transcriptional activity; AID 2546, 2010; Potency, µM (doses to about 53.6 µM), for inactives: at the highest dose activity, negative = inhibition, usual class: inhibitors; Drosophila S2 Gal4-VP16 UAS-luciferase, luminescence, 20 h; 3.5% of 310,000 active;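 also: Gal4-VP16 expression switched on by copper sulfate through the metallothionein promoter; potency is read from the fitted curve at half-maximal effect; nearly all actives have a fitted effect of over 50% in size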
ELG1 DNA repair – qHTS screen for small molecules that inhibit ELG1-dependent DNA repair in human embryonic kidney (HEK293T) cells expressing luciferase-tagged ELG1 | HEK293T ELG1-luciferase reporter, luminescence, 16 h; DNA damage induced by 5-fluorouridine | Potency, µM (doses to about 46.1 µM), for the others: at the top dose activity change, negative = inhibition, hits mostly inhibitors | 2.3% of 330,000 active | AID 504467, 2011; also: potency is read from the fitted curve at half-maximal effect; nearly all actives have a fitted effect of over 55% in size
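Cells (2,000 per well) received 5-fluorouridine plus test compound or DMSO and were incubated 16 hr at 37 °C, 5% CO2. Luciferase activity was read by luminescence 30 min after ONE-Glo addition; signal suppression marked inhibition of damage-induced ELG1 function.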
TDP1 cell noCPT – qHTS for Inhibitors of human tyrosyl-DNA phosphodiesterase 1 (TDP1): qHTS in cells in absence of CPT; 15% of 420,000 active; Potency, µM (highest dose often 46.2 µM), inactives show at the highest dose activity change, negative = growth inhibition, most hits filed as inhibitors; DT40 Tdp1-/- hTDP1 cells, no CPT, ATP luminescence, 48 h; also: potency is read from the fitted curve at half-maximal effect; nearly all actives have a fitted effect of over 55% in size
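Growth kinetics read by CellTiter-Glo luminescence after ≥48 hr at 37 °C. Cells: DT40 Tdp1-/- stably carrying human TDP1, 400 per well, compound exposure in the absence of CPT (DMSO vehicle).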
IL-1B inflam inh – qHTS for Inhibitors of Inflammasome Signaling: IL-1-beta AlphaLISA Primary Screen | THP-1 LPS/ATP IL-1B secretion, AlphaLISA, 16 h; stronger effect = lower value | AID 743279, 2014 | activity change, % at 57.5 µM | 4.7% of 360,000 active; in the data active = activity change below about -50%; inconclusive = mostly about -30% to -49%
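THP-1 cells pretreated 1 hr with compounds (up to 57.5 uM final), then stimulated with LPS (250 ng/mL final) plus ATP (1.25 mM final); secreted IL-1B measured by AlphaLISA after 16 hr, decreased signal indicating inhibition.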
* hit, by the source's call; ? = inconclusive; nt = no result shown; [ ] = dose if it differs, or a comment. Sampled rows, rich in hits. Any-hit rate of the full collection: about 21%. Unless noted, calls follow the shape of the dose curve; as a rule, active = well fitted curve in the direction sought with a large enough effect; inconclusive = small, poorly fitted or top-dose-only effect, or another doubt; inactive = no such curve, though single readings can be large; an effect the other way counts as inactive or inconclusive. % is scaled to controls: 0 for no effect and ±100 for the full control effect.

SMILES	DT40 TDP1 CPT	RORg inh	Gal4-VP16 FLuc	ELG1 DNA repair	TDP1 cell noCPT	IL-1B inflam inh
O=C1NC(=O)C2(Cc3ccccc3N3CCCC32)C(=O)N1Cc1ccccc1 (stereo unspecified)	?	-21.5%	2.0%	1.2%	23.1µM*	19.3
Brc1cccc(-c2ccccc2)c1	nt	1.3%	1.0%	nt	nt	nt
COCCCNC(=S)NCCCNc1nc2cc(C)cc(C)c2cc1C#N	?	6.31µM*	?	?	?	?
C[C@@H]1CCCCO[C@H](CN(C)Cc2ccccc2)[C@@H](C)CN([C@H](C)CO)C(=O)c2cc(NC(=O)c3ccccc3)ccc2O1	?	nt	nt	nt	18.4µM*	-17.1
COc1cc(/C=C/c2nc3ccccc3c(=O)n2-c2ccc(Br)c(C)c2)ccc1O	20.6µM*	nt	nt	nt	16.4µM*	nt
CC(=O)C1C(N2CC2)CC2C3CC=C4CC(O)CCC4(C)C3CCC21C (stereo unspecified)	1.84µM*	nt	nt	nt	5.8µM*	-50.7*
O=S(=O)(O)C(F)(F)C(F)(F)C(F)(F)C(F)(F)C(F)(F)C(F)(F)C(F)(F)C(F)(F)F	-21.0%[92.5 µM]	nt	nt	nt	?	nt
CC1=CC2OC3CC4OC(=O)C=CC=CC(C(C)O)OCC(O)C(C)CC(=O)OCC2(CC1O)C4(C)C31CO1 (stereo unspecified)	0.013µM*	nt	nt	nt	0.0206µM*	-115.8*
CC1CC(C)CN(S(=O)(=O)c2ccc3c(c2)oc(=O)n3CC(=O)NCc2cccnc2)C1 (stereo unspecified)	?	42.3%	0.7%	3.66µM*	?	-14.0
CCCCC[C@@H]1CCCCC[C@@H](O)C[C@@H](O)[C@@H](O)/C=C/C(=O)O1	?	nt	nt	nt	-34.1%	-14.7
CC(=O)OC1N=C(c2ccccc2Cl)c2cc(Br)ccc2NC1=O (stereo unspecified)	?	-2.7%	2.0%	-11.5%	?	-71.4*
CC(C)CCn1c(=O)c(C(=O)Nc2ccccc2S(N)(=O)=O)c(O)c2ccccc21	4.61µM*	-16.8%	?	1.0%	5.17µM*	1.8
CC(=O)Nc1cccc(-c2csc(C(O)c3cccc(Cl)c3)n2)c1 (stereo unspecified)	23.1µM*	nt	nt	nt	18.4µM*	5.3
c1ccc([Se]c2c(-c3ccccc3)[se]c3ccccc23)cc1	nt	32.7%	13.6%	nt	nt	nt
Cc1ccc(N=C=O)cc1N=C=O	nt	?	11.7%	nt	nt	nt
O=C(Nc1ccccc1C(F)(F)F)c1cccn(Cc2ccccc2)c1=O	?	nt	nt	nt	18.4µM*	nt
Cc1ccc(-c2nc(S(=O)(=O)c3ccc(C)cc3)c(SCC(=O)Nc3ccc(F)cc3)o2)cc1	16.4µM*	nt	nt	nt	23.1µM*	nt
CN1C2CCC1CC(OC(=O)c1ccc([N+](=O)[O-])cc1)C2 (stereo unspecified)	-11.1%	6.4%	14.9%	-0.2%	-12.1%	-6.3
Cc1ccc(C(=O)Nc2nc3ccccc3[nH]2)cc1	?	2.51µM*	3.55µM*	?	18.4µM*	32.2
CO/C=C(/C(=O)OC)c1ccccc1Oc1cc(Oc2ccccc2C#N)ncn1	0.243µM*	nt	nt	nt	0.217µM*	nt
CC1C(c2ccccc2)OC(=O)N1C (stereo unspecified)	-10.5%	nt	nt	nt	-2.2%	-5.8
CCOC(=O)c1cccc(C2=C(CNC(C)=O)[C@H]3CC[C@@H](C2)N3Cc2ccccc2)c1	-3.0%	nt	nt	nt	?	-14.6
CCOC(=O)CC1c2ccccc2-n2nncc2CN1CC1CCCCC1 (stereo unspecified)	?	nt	nt	nt	?	3.8
C[C@H](CCC(=O)O)C[C@H](C)C[C@H](C)C(=O)/C=C(\O)[C@H](C)C[C@H](C)C/C=C/[C@@H](C)[C@@H](O)[C@@H](C)[C@@H](O)C[C@@H]1CC[C@@](C)(C2CC[C@@](C)([C@@H](C)O)O2)O1 (stereo partly specified)	nt	?	6.31µM*	nt	nt	nt
C[C@H](CO)N1C[C@H](C)[C@H](CN(C)C(=O)N[C@H](C)c2ccccc2)OCc2ccccc2-c2c(n(C)c3ccccc23)C1=O	23.1µM*	nt	nt	nt	16.4µM*	-4.8
SMILES	DT40 TDP1 CPT	RORg inh	Gal4-VP16 FLuc	ELG1 DNA repair	TDP1 cell noCPT	IL-1B inflam inh
COC(=O)C1=C(c2ccc(F)cc2OCc2ccccc2)C[C@@H]2CC[C@H]1N2C(=O)NCCOc1ccccc1	?	nt	nt	?	16.4µM*	?
CCCCn1c(=O)c(C(=O)Nc2nc3ccccc3[nH]2)c(O)c2ccccc21	nt	13.6%	-5.4%	0.0%	nt	nt
C[C@@H]1COc2cccc(N3CCN(C)CC3)c2S(=O)(=O)N1	-2.7%	nt	nt	nt	-1.0%	15.8
Clc1ccc2[nH]c3c(c2c1)CCNC3	?	nt	nt	6.5%	?	0.0
CCCCn1c(O)c(C(CC)=Nc2ccc(OC)cc2OC)c(=O)[nH]c1=O	?	?	-11.7%	-12.9%	?	-8.6
CCCC[C@@H](C)[C@@H](OC(=O)C[C@@H](CC(=O)O)C(=O)O)[C@H](C[C@@H](C)CCCCCC[C@@H](O)C[C@H](O)[C@H](C)N)OC(=O)C[C@@H](CC(=O)O)C(=O)O	nt	0.3%	-9.2%	nt	nt	nt
COc1cc2c(c(OC)c1OC)-c1ccc(O)c(=O)cc1[C@H](N)CC2	nt	2.7%[16.9 µM]	-9.0%[17 µM]	nt	nt	nt
CCOC(=O)[C@]12Cc3c(cc(OC)c(OC)c3OC)[C@H]1N(C)C(=O)c1cc(OC)ccc12	10.3µM*	nt	nt	nt	9.2µM*	-74.3*
O=C(CN1CCOCC1)c1cccc2ccccc12	-24.0%	-13.7%	-17.8%	0.6%	?	-1.5
CN(Cc1cccc(-c2cccnc2)c1)C(=O)Oc1ccc([N+](=O)[O-])cc1	18.4µM*	nt	nt	nt	?	-24.9
NCC(O)c1cccc(O)c1 (stereo unspecified)	?	39.0%	7.7%	nt	?	nt
c1ccc2c(CNC3CCCCC3)c[nH]c2c1	2.51µM*	-26.3%	-22.5%	?	6.31µM*	?
O=P(OC1CCCCC1)(OC1CCCCC1)C(O)c1ccc(Cl)cc1Cl (stereo unspecified)	16.4µM*	-4.6%	13.0%	?	20.6µM*	?
CC(C)C[C@H](CN)CC(=O)O	-16.6%	nt	nt	nt	-18.1%	nt
COc1ccc(C2/C=C\CN(C(=O)Oc3ccccc3)CC(=O)N2Cc2ccc(F)cc2)cc1 (stereo unspecified)	20.6µM*	10.1%	-3.9%	-9.7%	?	40.2
